This is part of a sample that, as a whole, favours compounds with a hit. Of some 83,000 tested, about 20% had one in any assay.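 48-hour exposure, single concentration, 96-well plates; percent growth endpoint where 0 means no net growth. Active: below 10.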 Unmarked numbers belong to inactive results. Active and inactive are the calls of the source.

40 compounds from PubChem BioAssay (NCI) can be followed below.

The experiment deals with HS 578T breast. Briefly: NCI-60 one-dose screen, 48 h (100 = growth as untreated, 0 = no growth, -100 = all killed). Particulars: 10 µM. The procedure: Growth inhibition of the HS 578T human tumor cell line is measured as a screen for anti-cancer activity. Cells are grown in 96 well plates and exposed to the test compound for 48 hours. Compounds are tested at a single concentration, which is 10^-5 M for most compounds. The reported endpoint is percent growth (GI% or GIPRCNT), where numbers from 0 - 100% represent growth inhibition, and numbers from -100% - 0 represent cell death. For example, a value of 40 represents 60% growth inhibition. A value of 0 means no net growth occurred over the course of the experiment. A value of -40 indicates 40% of cells at the beginning of the experiment died by the end of the experiment. A value of -100 means all cells are dead at the end of the experiment.
NCI-60 Human Tumor Cell Lines Screen was performed using the standard one-dose NCI protocol, which is described in more detail at https://dtp.cancer.gov/discovery_development/nci-60/default.htm.
Compounds with GIPRCNT values below 10 were considered active. Activity score was based on GIPRCNT using the following formula: […]
Score is 0 for GIPRCNT values of 100 or above, 50 for GIPRCNT values of 0, and 100 for GIPRCNT values of -100.
Regarding `CC(C)(C)c1ccc(S(=O)(=O)N[C@H]2CC[C@H]3[C@@H]4CCc5cc(O)ccc5[C@H]4CC[C@]23C)cc1`, the growth is 63.1%.

As for `CC(=O)Nc1ccc(CC[C@H]2CCC/C=C/[C@@H]3C[C@H](O)C[C@H]3[C@H](O)/C=C/C(=O)O2)cc1`, the growth was 34.9%. The same measure for `COc1ccc(C(=O)CC(CC(=O)c2ccc(OC)cc2)c2c(C)nn(-c3ccccc3)c2Cl)cc1`: 94.4%. The same measure for `C#CCOc1c(OC)cc(C(=O)/C(C)=C/c2cccc(N=[N+]=[N-])c2)cc1OC`: 46%; for `CN(C)c1ccc(/C=N/NC(=O)c2cccc3ccccc23)c(Cl)c1`: 42.2%; for `O=C1/C(=C/c2cccc(F)c2)Cc2ccccc21`: 181%. Take `CC(=O)O[C@@]12CO[C@@H]1C[C@H](O)[C@@]1(C)C(=O)[C@H](O)C3=C(C)[C@@H](OC(=O)[C@H](O)[C@@H](NC(=O)OC(C)(C)C)c4ccccc4)C[C@@](O)([C@@H](OC(=O)c4ccccc4)C12)C3(C)C` (stereo not given in full): the growth was 12.3%. In the case of `COc1cc(-c2nn(-c3ccc(NC(=O)NCCNS(=O)(=O)c4ccc(F)cc4)cc3)cc2-c2ccncc2)ccc1Cl` it was 21.6%; in that of `NS(=O)(=O)c1ccc(N2N=C(c3ccccc3)CCC2=O)cc1`, 113%; in that of `COc1ccc(C2CC(c3cc(OC)c(OC)c(OC)c3)=NN2)cc1` (stereo not given), 104%. The same measure for `NNC(=O)Oc1c(Cl)cc(Cl)cc1[N+](=O)[O-]`: 104%; for `COc1cc2cc(Oc3ccc(NC(=O)c4ccc(Cl)c(C(F)(F)F)c4)cc3)c(C)nc2cc1OC`: 41.6%; for `CN(C)c1ncnc2c1nnn2C1OC(CO)C(O)C1O` (stereo not given): 19.8%.

Regarding `COc1ccc(/C=C2\CCCC3=C2NC(N)=NC3c2ccc(OC)c(OC)c2)cc1OC` (stereo not given), the growth is 87.9%. `COc1cc(C2CC(c3ccc4c(c3)OCO4)=NN2c2ccccc2)cc(OC)c1OC` (stereo not given): the growth is 93.6%. In the case of `c1cnc2[nH]cc(-c3nc(-c4ccsc4)cs3)c2c1`, the growth is 87.5%.

As for `CNC(=O)c1c(I)c(NC(C)=O)c(I)c(C(=O)O)c1I`, the growth is 110%.

With `C#C[C@]1(O)CCC2C3CCc4cc(OC5CCCC5)ccc4C3CC[C@@]21C` (stereo not given in full), the growth is 85.6%. Take `O=C(COc1cccc(/C=C2\CSc3ccc(Cl)cc3C2=O)c1)c1ccc(Cl)cc1`: the growth is 93%. Take `COc1cc2c3c(n(C4CCNCC4)c(=O)c2cc1OC)-c1cc2c(cc1C3=O)OCO2`: the growth was -48.5% (active).

As to `CS(=O)(=O)c1nccc(-c2c(-c3ccc(OCCc4ccccc4)cc3)nc3sccn23)n1`, the growth was 87%. The same measure for `N#Cc1c(-c2ccc(Cl)cc2)cc(-c2cc(O)ccc2O)nc1N`: 27.6%. For the compound `CNC(=O)c1cc(Oc2ccc3c(c2)sc2nc(-c4ccc(NC(=O)Nc5ccc(Cl)c(C(F)(F)F)c5)cc4)cn23)ccn1`, the growth was 71.7%. For `CCCCC1(O)CCCCC1`, the growth was 98.1%. With `O=C(N/N=C/c1cc([N+](=O)[O-])ccc1O)c1cccc2ccccc12`, the growth was 64.1%. The same measure for `COC(=O)C1(O)NC(=C(C#N)C#N)C(C#N)=C1C(=O)c1ccc(OC)c(OC)c1` (stereo not given): 95.9%; for `C[C@@H](O)[C@H]1C(=O)N2C(C(=O)O)=C(SC3CN[C@H](C(=O)N(C)C)C3)[C@H](C)[C@H]12` (stereo not given in full): 102%; for `Cc1ccccc1N1C(=O)c2cc(S(N)(=O)=O)c(Cl)cc2NC1C` (stereo not given): 111%. In the case of `COc1cc2cc(Oc3ccc(NC(=O)c4cccc(C(F)(F)F)c4)cc3)c(C)nc2cc1OC` it was 41.2%; in that of `O=C(CCC(C(=O)c1ccccc1)c1ccccc1)c1ccccc1` (stereo not given), 80.1%; in that of `O=C(Nc1cc(Cl)cc2c1-c1ccc(Cl)cc1C2O)C(Cl)Cl` (stereo not given), 78.8%. The same measure for `COc1cc(NC(=O)Nc2cnc(Nc3ccc(N4CCOCC4)cc3)nc2Oc2cccc(OC)c2)cc(OC)c1`: 23.2%. As for `CC(=O)Nc1ccc(S(=O)(=O)N/N=C(\C)c2ccc(C)cc2C)cc1`, the growth is 134%. Consider `COc1ccc(C(=O)c2cc3c(OC)c(OC)c(OC)cc3[nH]2)cc1`, for which the growth is 51.8%. In the case of `Cc1cn(-c2cccc(NC(=O)c3ccc(C)c(Nc4nccc(-c5cccnc5)n4)c3)c2)cn1` it was -8.85% (active); in that of `COc1nc2c(c(=O)n1C)CN(c1ccccc1)C(=O)C(C)N2` (stereo not given), 105%; in that of `COc1cc(-c2nn(-c3cccc(NC(=O)CN4CCOCC4)c3)cc2-c2cccnc2)ccc1Cl`, 76.3%. The same measure for `C[n+]1c2ccccc2nc2ccccc21`: -12.1% (active); for `CC(C)(C)OC(=O)N1CCc2c(sc3ncnc(N/N=C/c4ccc(Br)cc4)c23)C1`: 73.9%. As for `COc1cc(-c2ccc[nH]2)[nH]c1/C=C1\N=C(C)C(C(=O)NC(C)C)=C1C`, the growth was 39.1%.
